Laboratory results: PubChem BioAssay AID651840 (Vanderbilt Specialized Chemistry Center, 2012)
Results with a measured potency or affinity are listed apart. The source made the active and inactive calls.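 How the source made its calls: active means mean concentration giving half inhibition of the glutamate calcium response below 30 µM; inactive means the rest.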

Each molecule was assayed against Metabotropic glutamate receptor 3 (Rattus norvegicus) (UniProt P31422) (assay: mGlu3 NAM potency via calcium readout, dose response, mGlu3 NAM project, TREx293 cells, Galpha15, calcium flux (AID 651840)). Conditions: TREx293 mGlu3/Galpha15, calcium fluorescence, glutamate EC80.
Metabotropic glutamate receptor 3 (Rattus norvegicus), sequence (P31422 whole entry, looked up): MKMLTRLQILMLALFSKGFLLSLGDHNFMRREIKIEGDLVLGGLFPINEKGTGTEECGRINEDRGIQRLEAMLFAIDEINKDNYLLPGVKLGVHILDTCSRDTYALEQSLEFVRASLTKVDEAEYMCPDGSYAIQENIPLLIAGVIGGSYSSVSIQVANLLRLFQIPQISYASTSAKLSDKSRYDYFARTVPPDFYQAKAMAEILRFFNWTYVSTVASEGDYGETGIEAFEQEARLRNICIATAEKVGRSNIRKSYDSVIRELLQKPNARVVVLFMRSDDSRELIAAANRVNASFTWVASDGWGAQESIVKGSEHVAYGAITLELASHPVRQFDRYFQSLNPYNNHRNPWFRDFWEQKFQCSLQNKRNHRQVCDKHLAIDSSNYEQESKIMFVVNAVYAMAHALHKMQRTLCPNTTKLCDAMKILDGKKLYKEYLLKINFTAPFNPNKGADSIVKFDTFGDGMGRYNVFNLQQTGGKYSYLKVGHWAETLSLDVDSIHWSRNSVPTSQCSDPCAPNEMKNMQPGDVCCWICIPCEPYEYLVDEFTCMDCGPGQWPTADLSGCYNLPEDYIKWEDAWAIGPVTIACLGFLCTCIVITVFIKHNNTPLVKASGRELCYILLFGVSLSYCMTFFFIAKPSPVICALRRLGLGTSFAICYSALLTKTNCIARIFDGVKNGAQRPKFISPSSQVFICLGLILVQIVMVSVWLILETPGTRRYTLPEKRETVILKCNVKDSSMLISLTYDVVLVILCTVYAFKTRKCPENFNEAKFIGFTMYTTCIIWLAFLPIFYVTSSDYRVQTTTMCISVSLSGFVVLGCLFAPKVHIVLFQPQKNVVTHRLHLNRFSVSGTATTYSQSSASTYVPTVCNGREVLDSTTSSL

outcome, inactive:
COc1ccc(C#Cc2ccc(C(=O)N3CCCC(O)(c4ccc(Cl)cc4)C3)cc2)cc1 (configuration not stated)
COc1ccc(C#Cc2ccc(C(=O)N3CCCC(O)(c4ccc5ccccc5c4)C3)cc2)cc1 (configuration not stated)
COc1ccc(C#Cc2ccc(C(=O)N3CCCC(O)(c4ccccc4)C3)cc2)cc1 (configuration not stated)
COc1ccc(C#Cc2ccc(C(=O)N3CCCC(O)(c4ccncc4)C3)cc2)cc1 (configuration not stated)
O=C(c1ccc2cc(-c3cccc(-c4ccccc4)c3)ccc2c1)N1CCCC(CO)C1 (configuration not stated)
COc1ccc(C#Cc2ccc(C(=O)N[C@@H]3CCCNC3)cc2)cc1
COc1ccc(C#Cc2ccc(C(=O)N3CCCC(O)(c4ccc(F)cc4)C3)cc2)cc1 (configuration not stated)
COc1ccc(C#Cc2ccc(C(=O)N3CCCC(O)(CCC4OCCCO4)C3)cc2)cc1 (configuration not stated)
COc1ccc(C#Cc2ccc(C(=O)N3CCCC(O)(c4cccc(OC)c4)C3)cc2)cc1 (configuration not stated)
COc1cccc(COc2ccc(C(=O)N3CC(O)C3)cc2)c1
COc1ccc(C#Cc2ccc(C(=O)N3CCCC(O)(c4cccc(F)c4)C3)cc2)cc1 (configuration not stated)
COc1ccc(C#Cc2ccc(C(=O)N3CCCC(O)(c4ccccc4OC)C3)cc2)cc1 (configuration not stated)
